B2AR arrestin ag = agonists recruiting beta-arrestin to human beta2-adrenergic receptor | AID 1347077 | 44,000 tested, under 10 active | P07550 | HTLA Tango cells, beta-arrestin recruitment, luciferase luminescence, 18 h | Potency, µM (highest dose often 46.1 µM), usual class: activators
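Ligand-induced beta-arrestin recruitment to recombinant beta2-AR is measured via a tTA-driven luciferase reporter in Tango cells after 18 hr compound exposure at 37 degrees C. Concentrations span up to 46 microM.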
NTMT1 inh = blocks human N-terminal methyltransferase 1 activity | 2.5% of 59,000 active | AID 1645870 | NTMT1 MTase-Glo SAH luminescence, purified enzyme | Q9BV86 | Potency, µM (highest dose often 114 µM), usual class: inhibitors; further: nearly all actives have a fitted effect of over 65% in size
Target sequence (Q9BV86 whole entry, looked up): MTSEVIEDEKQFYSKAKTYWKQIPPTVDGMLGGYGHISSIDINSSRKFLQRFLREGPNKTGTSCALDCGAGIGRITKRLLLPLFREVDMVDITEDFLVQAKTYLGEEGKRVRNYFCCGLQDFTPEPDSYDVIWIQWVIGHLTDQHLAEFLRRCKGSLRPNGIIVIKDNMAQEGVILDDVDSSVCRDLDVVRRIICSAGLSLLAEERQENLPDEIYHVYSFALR
GALK inh = inhibitors of human galactokinase (GALK). recombinant GALK, Kinase-Glo ATP luminescence, 1 h. Potency, µM (doses to about 57.5 µM), most hits filed as inhibitors. 44,000 tested, under 10 active. AID 1347072
Target sequence (P51570 whole entry, looked up): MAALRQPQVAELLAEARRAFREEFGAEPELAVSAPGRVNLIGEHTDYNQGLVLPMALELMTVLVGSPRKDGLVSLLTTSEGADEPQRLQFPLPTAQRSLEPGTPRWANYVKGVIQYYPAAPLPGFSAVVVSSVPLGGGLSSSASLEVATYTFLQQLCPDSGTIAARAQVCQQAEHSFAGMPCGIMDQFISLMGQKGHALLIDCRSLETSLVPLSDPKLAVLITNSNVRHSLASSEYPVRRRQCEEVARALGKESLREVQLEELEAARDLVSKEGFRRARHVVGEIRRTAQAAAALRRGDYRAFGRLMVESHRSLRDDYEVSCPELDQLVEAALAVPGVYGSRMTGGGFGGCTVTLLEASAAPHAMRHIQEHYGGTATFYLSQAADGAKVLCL
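Human GALK (5 nM) was incubated with 35 uM ATP and 100 uM galactose in 20 mM HEPES pH 8.0 with MgCl2, NaCl, DTT and BSA for 1 h at room temperature. Remaining ATP was measured by Kinase-Glo Plus luminescence.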
GALC G270D up = enhancers of human galactocerebrosidase G270D mutant activity in cells; Potency, µM (top dose mostly 57.5 µM), hits mostly activators; AID 1159614; P54803; 145M-Twi-hGALC-G270D cells (Twitcher mouse brain line with human GALC G270D), HMU-beta-Gal fluorescence, 48 h; 0.1% of 45,000 active; further: nearly all actives have a fitted effect of over 65% in size
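Fluorogenic HMU-b-Gal hydrolysis (0.1 mM final, pH 5.2 citrate-phosphate with 1 mg/mL sodium taurocholate; carbonate stop buffer) measures mutant GALC activity after compound treatment of live 145M-Twi Twitcher brain cells stably carrying human GALC-G270D, with wild-type GALC line alongside; activation sought.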
TSG101-PTAP inh = TSG101-PTAP interaction inhibition, HIV-1 budding; Q99816; Fluorescence polarization, FITC-PTAP peptide/Tsg101, 20 min; Potency, µM (doses to about 115 µM), most hits filed as inhibitors; 44,000 tested, under 10 active
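Read-out is FITC fluorescence polarization. Compounds were added to Tsg101 binding domain (10 uM final), then FITC-PTAP peptide (50 nM final), 20 min at r.t. Total S+P intensity flags fluorescent compounds.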
FH mod = Identification of activators of human fumarate hydratase by quantitative high-throughput screening; Potency, µM (doses to about 79.9 µM), most hits filed as inhibitors; FH coupled MDH/diaphorase resazurin fluorescence, 15 min; Fumarate hydratase, mitochondrial (Homo sapiens), P07954; 0.22% of 54,000 active; further: the screen sought activators but most active calls are inhibition curves; nearly all actives have a fitted effect of over 45% in size
DYRK1A inh-1 = blocks recombinant human DYRK1A kinase activity; shares compounds with NTMT1 inh; recombinant DYRK1A, Kinase-Glo ATP depletion luminescence; Potency, µM (highest dose often 76.9 µM), usual class: inhibitors; 80% of 100 active; AID 2705
CLK4 RBC = blocks human CLK4 kinase in radiometric assay | 100% of 65 active | Potency, µM, actives largely listed as inhibitors | Reaction Biology kinase assay, 10 uM ATP | shares compounds with NTMT1 inh; calls by dose curve
DYRK1A inh-2 = DYRK1A kinase inhibition; shares compounds with NTMT1 inh; Reaction Biology kinase assay, 10 uM ATP; Potency, µM, usual class: inhibitors; 90% of 65 active; AID 504424;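 active means compounds that showed inhibition of Dyrk1a and received a fitted potency; inactive means compounds that showed no inhibition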
CLK2 RBC = blocks human CLK2 kinase in radiometric assay | shares compounds with NTMT1 inh | Reaction Biology kinase assay, 10 uM ATP | Potency, µM, most hits filed as inhibitors | 90% of 65 active | AID 504427;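 active means compound that inhibits Clk2 kinase in the dose series, with an IC50 potency reported; inactive means no inhibition seen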
CLK3 RBC = inhibitors of human CLK3 kinase; shares compounds with NTMT1 inh; recombinant CLK3 kinase assay, 10 uM ATP; Potency, µM, hits mostly inhibitors; 40% of 65 active; AID 504428;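 active means compounds that inhibited Clk3 enough in the ten-dose series to give a half-maximal potency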
DYRK1B inh = blocks human DYRK1B kinase activity; Recombinant Dyrk1b kinase assay, 10 uM ATP; Potency, µM, usual class: inhibitors; 80% of 65 active; AID 504429; shares compounds with NTMT1 inh;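 active means compounds whose dose response shows an inhibitor phenotype against the kinase Dyrk1b; inactive means compounds showing no inhibitor phenotype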
CLK1 RBC = CLK1 kinase inhibition. 90% of 65 active. shares compounds with NTMT1 inh. Potency, µM, most hits filed as inhibitors. AID 504430. recombinant Clk1 kinase assay, 10 uM ATP;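 active means compounds that block the splicing kinase Clk1 enough to give a fitted half-inhibition concentration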
Sfp qHTS opt = inhibits purified B. subtilis Sfp PPTase. shares compounds with NTMT1 inh. purified Sfp PPTase enzyme activity, qHTS. Potency, µM (titrated, usually from 114 µM), usual class: inhibitors. 78% of 230 active
Bsub HM489 growth = B. subtilis HM489 growth inhibition; shares compounds with NTMT1 inh; B. subtilis HM489 (acpS-) growth, BacTiter-Glo, 5 h; Potency, µM (top dose mostly 114 µM), most hits filed as inhibitors; 50% of 220 active
Sfp gel opt = inhibitors of Bacillus subtilis Sfp PPTase, gel-based followup; shares compounds with NTMT1 inh; purified Sfp PPTase, gel-based product detection; Potency, µM (doses to about 250 µM), most hits filed as inhibitors; 54% of 220 active; AID 540355
Sfp inh gel = Sfp phosphopantetheinyl transferase inhibition, gel detection; shares compounds with NTMT1 inh; purified Sfp PPTase, gel-based product detection; Potency, µM (titrated, usually from 250 µM), hits mostly inhibitors; 90% of 45 active
Sfp inh SAR2 = Sfp phosphopantetheinyl transferase inhibition, SAR round 2; shares compounds with NTMT1 inh; purified Sfp enzyme, PPTase activity, qHTS; Potency, µM (series often up to 57.1 µM), hits mostly inhibitors; 87% of 230 active; AID 602370
hGST A1-1 inh = inhibits hGST A1-1 in Sfp inhibitor counter-screen; shares compounds with NTMT1 inh; hGST A1-1 enzyme activity counter-screen, qHTS; Potency, µM (series often up to 114 µM), usual class: inhibitors; 55 tested, under 10 active
HSD17B4 inh = counter-screen for HPGD inhibitors: human HSD17B4 inhibition. shares compounds with NTMT1 inh. purified HSD17B4, estradiol/NAD+, NADH fluorescence. Potency, µM (titrated, usually from 57.1 µM), hits mostly inhibitors. 10% of 230 active. AID 743187
ALDH1A1 counter = inhibits human ALDH1A1, off-target for HPGD inhibitors. shares compounds with NTMT1 inh. recombinant ALDH1A1, NADH fluorescence, propionaldehyde/NAD+. Potency, µM (top dose mostly 57.1 µM), hits mostly inhibitors. 93% of 230 active
NNMT inh = counter-screen for NTMT1 inhibitors: human NNMT inhibition. NNMT MTase-Glo luminescence, SAH detection. shares compounds with NTMT1 inh. 10% of 120 active. Potency, µM (top dose mostly 57.1 µM), usual class: inhibitors
A number is an active result; – = inactive; ? = inconclusive; · = no result given. Shown is part of a subset that was picked to be rich in hits. Unless noted, the call rests on the fitted dose curve; in most records, active means well fitted curve in the direction sought with a large enough effect; inconclusive means small, poorly fitted or top-dose-only effect, or another doubt; inactive means no such curve, though single readings can be large; an effect the other way counts as inactive or inconclusive.

SMILES	B2AR arrestin ag	NTMT1 inh	GALK inh	GALC G270D up	TSG101-PTAP inh	FH mod	Sfp qHTS opt	Bsub HM489 growth	Sfp gel opt	Sfp inh SAR2	HSD17B4 inh	ALDH1A1 counter	others
COc1c/c(=C2\C=c3ccccc3=N2)[nH]/c1=C/c1[nH]c(C)cc1C	·	·	·	·	·	·	·	·	·	·	·	·	NNMT inh=?
CCC(=O)OCC(=O)C1(OC(=O)CC)C(C)CC2C3CCC4=CC(=O)C=CC4(C)C3(F)C(O)CC21C (stereo unspecified)	·	–	·	·	·	·	·	·	·	·	·	·
Cc1ccnc(NC(=O)N2CCN(c3cccc(C(F)(F)F)c3)CC2)c1	·	–	·	·	·	·	–	?	–	–	–	11µM
C[N+]1(CC2COC(c3ccccc3)(c3ccccc3)O2)CCCCC1 (stereo unspecified)	·	?	·	–	·	–	·	·	·	·	·	·	NNMT inh=–
Cc1ccc(CNc2ncnc3ccc(-c4ccoc4)cc23)o1	·	–	·	·	·	·	·	·	·	·	·	·	DYRK1A inh-1=6.54µM
Cc1ccnc(NC(=S)N2CC3CN(c4cccc(C(F)(F)F)c4)CC3C2)c1 (stereo unspecified)	·	?	·	·	·	·	3.7µM	5.9µM	4.8µM	0.73µM	–	7.6µM	Sfp inh gel=1.7µM;hGST A1-1 inh=?
O=C(NOCC(O)CO)c1ccc(F)c(F)c1Nc1ccc(I)cc1F (stereo unspecified)	·	–	·	·	·	–	·	·	·	·	·	·
COc1cc(C(=O)NC2CCN(C)CC2)c(F)cc1Nc1ncc2c(n1)N(C1CCCC1)CC(F)(F)C(=O)N2C	·	28µM	·	·	·	–	·	·	·	·	·	·
Cc1nc(NC(=O)N2CCC[C@H]2C(N)=O)sc1-c1ccnc(C(C)(C)C(F)(F)F)c1	·	?	·	·	·	–	·	·	·	·	·	·
COc1ccc(CNc2nc(-c3ccccc3C(F)(F)F)nc3ccccc23)cc1	·	–	·	·	·	·	·	·	·	·	·	·
O=C(CSc1nnc(-c2cccc([S+](=O)([O-])N3CCCC3)c2)n1-c1ccccc1)Nc1ccc2c(c1)OCCO2	·	–	·	·	·	·	·	·	·	·	·	·
Fc1ccccc1CNCc1ccc(-c2ccnc3[nH]ccc23)cc1	·	?	·	·	·	–	·	·	·	·	·	·	NNMT inh=?
Cc1ccnc(NC(=S)N2CCN(c3ccc(Br)cc3)CC2)c1	·	?	·	·	·	·	5.9µM	24µM	7.9µM	1.8µM	–	3.4µM
c1nc(NCCc2cnc[nH]2)c2cc(-c3ccoc3)ccc2n1	·	–	·	·	·	·	·	·	·	·	·	·	DYRK1A inh-1=4.12µM
Nc1nc2c(c(=O)[nH]1)C[C@@H](CCc1ccc(C(=O)N[C@@H](CCC(=O)O)C(=O)O)cc1)CN2	·	–	·	·	·	–	·	·	·	·	·	·
C=C[C@]1(C)C[C@H](O)[C@@H]2[C@H](OC(=O)[C@@H]2C)C1/C(C)=C/O[C@@H]1O[C@H](CO)[C@@H](O)[C@H](O)[C@H]1O (stereo partly specified)	·	–	·	·	·	–	·	·	·	·	·	·
CC(=O)c1ccc(N2CCN(C(=S)Nc3cc(C)ccn3)CC2)cc1	·	?	·	·	·	·	5.9µM	17µM	5µM	1µM	?	7.6µM
COc1cc(N2CCOCC2)ccc1Nc1ncc(F)c(Nc2ccccc2NS(C)(=O)=O)n1	·	–	·	·	·	–	·	·	·	·	·	·
CCN(Cc1sccc1C)c1ncnc2ccc(-c3ccc4c(c3)OCO4)cc12	·	?	·	·	·	·	·	·	·	·	·	·	DYRK1A inh-1=1.2µM
Cc1ccnc(NC(=S)NC2CN(c3cccc(C(F)(F)F)c3)C2)c1	·	–	·	·	·	·	?	37µM	–	?	–	–
CCOC(=O)c1ccoc1-c1ccc2ncnc(NCCc3cnc[nH]3)c2c1	·	–	·	·	·	·	·	·	·	·	·	·	DYRK1A inh-1=?
CCc1ccccc1C(=O)N1CCc2cc(-c3nc(NC(=O)Cc4ccc5c(c4)OCO5)sc3C)ccc21	·	–	·	·	·	·	·	·	·	·	·	·
Cc1ccnc(NC(=S)NC2CCN(c3cccc(C(F)(F)F)c3)CC2)c1	·	·	·	·	·	·	?	?	?	?	24µM	19µM

Screening results (PubChem BioAssay)
